Measured values reported in PubChem BioAssay (Tox21).
Inconclusive results are not listed. A call without a number means that no potency is given here. Some compounds were tested as several samples or in several runs, with calls that do not always agree. Activity calls are given as the source filed them. Calls come from the whole dose curve.
Potency is the fitted concentration of half-maximal effect.

Test: qHTS assay for small molecule agonists of the antioxidant response element (ARE) signaling pathway - cell viability counter screen (AID 743203); note: nearly all actives have a fitted effect of over 55% in size
Conditions: ARE-bla HepG2 viability, CellTiter-Glo luminescence, 16 h; series mostly up to 73.3 µM
Source text: National Center for Advancing Translational Sciences [NCATS]
NIH Chemical Genomics Center [NCGC]
U.S. Environmental Protection Agency [EPA]
National Institutes of Environmental Health Sciences [NIEHS]
National Toxicology Program [NTP]
U.S. Food and Drug Administration [FDA]
Oxidative stress has been implicated in the pathogenesis of a variety of diseases ranging from cancer to neurodegeneration. The antioxidant response element (ARE) signaling pathway plays an important role in the amelioration of oxidative stress. The CellSensor ARE-bla HepG2 cell line (Invitrogen) can be used for analyzing the Nrf2/antioxidant response signaling pathway. Nrf2 (NF-E2-related factor 2) and Nrf1 are transcription factors that bind to AREs and activate these genes. The CellSensor ARE-bla Hep G2 cell line contains a beta-lactamase reporter gene under control of the Antioxidant Response Element (ARE) stably integrated into HepG2 cells. The activation of the report gene under culture conditions can be detected by fluorescence intensity. This cell line has been used to screen the Tox21 10K compound library to identify agonists that induce oxidative stress. The cytotoxicity of the Tox21 compound library against the ARE-bla cell line was tested in parallel by measuring the cell viability using CellTiter-Glo assay (Promega, Madison, WI) in the same wells.
Tox21 Assay Protocol Summary:
ARE-bla HepG2 cells were dispensed at 2,000 cells/5 ul/well in 1536-well white wall/solid bottom plates using a Multidrop Combi (ThermoFisher Scientific, Waltham, MA) dispenser. After the assay plates were incubated at 37C/5% CO2 for 5 hrs, 23 nL of compounds dissolved in DMSO, positive controls or DMSO only was transferred to the assay plate by a pintool work station (Kalypsys, San Diego, CA). The plates were incubated at 37C/5% CO2 for 16 hrs, followed by addition of 4 ul/well of CellTiter-Glo reagent into the assay plates using a Flying Reagent Dispenser (Aurora Discovery, San Diego, CA). After 30 min incubation at room temperature, the luminescence intensity in the assay plates was measured using a ViewLux (PerkinElmer, Shelton, CT) plate reader.
In the case of COc1ccc(C)cc1N, the Potency is reported as “inactive”.
With CC(O)CC(C)(C)O (stereo not given) the Potency was “inactive”.
With CN(C)c1ccc(Cc2ccc(N(C)C)cc2)cc1 the Potency was “inactive”.
With CN(C)c1ccc(O)c2c1C[C@H]1C[C@H]3[C@H](N(C)C)C(=O)C(C(N)=O)=C(O)[C@@]3(O)C(=O)C1=C2O the Potency was “inactive”.
With CCOC(=O)n1ccn(C)c1=S the Potency was “inactive”.
In the case of CC(C)(C#N)c1cc(Cn2cncn2)cc(C(C)(C)C#N)c1, the Potency is reported as “inactive”.
For CCCCCC(=O)O, the Potency was “inactive”.
For O=C(O)c1cc2ccccc2cc1O, the Potency was “inactive”.
In the case of CC(C)c1cccc(C(C)C)c1, the Potency is reported as “inactive”.
With C=CC[N+](C)(C)CC=C the Potency was “inactive”.
In the case of O=C(O)c1ccccc1C(=O)O, the Potency is reported as “inactive”.
In the case of O=c1[nH]cnc2[nH]ncc12, the Potency is reported as “inactive”.
With Cc1ccc(C(C)C)c(O)c1 the Potency was 61.1 µM (active) and inactive.
In the case of CN1C(=O)CC[C@H]1c1cccnc1, the Potency is reported as “inactive”.
With C=CC(=O)OCCC(=O)O the Potency was “inactive”.
With Nc1ccc(Cl)c(N)c1 the Potency was “inactive”.
For c1ccc(Oc2ccccc2)cc1, the Potency was “inactive”.
With Cc1ccc(S(=O)(=O)N=C=O)cc1 the Potency was “inactive”.
In the case of CC(C)(Oc1ccc(CCNC(=O)c2ccc(Cl)cc2)cc1)C(=O)O, the Potency is reported as “inactive”.
For CCOCCOCCOCCO, the Potency was “inactive”.
In the case of CC1(C)NC(=O)NC1=O, the Potency is reported as “inactive”.
For C[C@]12CC[C@@H]3c4ccc(O)cc4CC[C@H]3[C@@H]1C[C@@H](O)[C@@H]2O, the Potency was “inactive”.
With CC(=O)CC(C)(C)O the Potency was “inactive”.
In the case of CCCCCCCCCCCCCCCCO, the Potency is reported as “inactive”.
For OCc1ccccc1, the Potency was “inactive”.
In the case of CC1(C)CC(N)CC(C)(CN)C1 (stereo not given), the Potency is reported as “inactive”.
In the case of CCNC(=S)NCC, the Potency is reported as “inactive”.
In the case of CCCCCCCCCCO, the Potency is reported as “inactive”.
With O=C(OCC1CCC2OC2C1)C1CCC2OC2C1 (stereo not given) the Potency was “inactive”.
For CCNc1cccc(C)c1, the Potency was “inactive”.
With COC(=O)CCCC(=O)OC the Potency was “inactive”.
In the case of N#Cc1ccccc1, the Potency is reported as “inactive”.
In the case of CC(=O)OCCOC(C)=O, the Potency is reported as “inactive”.
In the case of CC(C)CC(=O)CC(C)CC(C)C (stereo not given), the Potency is reported as “inactive”.
With CNC(=S)N(C)C the Potency was “inactive”.
For O=C(O)/C=C/C(=O)O, the Potency was “inactive”.
In the case of O=[N+]([O-])c1ccc2nc[nH]c2c1, the Potency is reported as “inactive”.
In the case of NCCCCCCN, the Potency is reported as “inactive”.
For O=C1CCCC1, the Potency was “inactive”.
In the case of CC(C)OP(=O)(CP(=O)(OC(C)C)OC(C)C)OC(C)C, the Potency is reported as “inactive”.
